The results in this text go back to ChEMBL document CHEMBL1157539, “Thousands of chemical starting points for antimalarial lead identification” (Nature, 2010).

Holding throughout (format): functional
Assay [1] has as its system Plasmodium falciparum. The experiment in a line: GSK_TCMDC: Inhibition of Plasmodium falciparum 3D7 in whole red blood cells, using parasite LDH activity as an index of growth. Test compounds present at 2uM.
In assay [2] the test system is Plasmodium falciparum. Put plainly: GSK_TCMDC: Inhibition of Plasmodium falciparum Dd2 in whole red blood cells, using parasite LDH activity as an index of growth. Test compounds present at 2uM.
For assay [3], the system named is HepG2. Put plainly: GSK_TCMDC: Percent inhibition of human HepG2 cell line. Test compounds present at 10uM.

As a reminder, the Inhibition is the share of the control response that was lost under treatment. Low readings indicate a response near the control, high ones a response far below the control.

`CCOc1ccc2[nH]c(C)cc(=NN=Cc3ccccc3Cl)c2c1`: the Inhibition is listed as 100% in assay [1], 100% in assay [2] and 11% in assay [3].

Consider `Cc1cc(CNCCCCCCNCc2ccc(Cl)cc2)ccc1O`, for which the Inhibition is recorded as 96% in assay [1], 0% in assay [2] and 23% in assay [3].

In the case of `CCCSc1nc2c(c(=O)n1CCc1ccccc1)C1(CCCC1)Cc1ccccc1-2`, the Inhibition in assay [1] was 99%; in assay [2] it was 53%; in assay [3] it was 46%.

In the case of `O=C(NCC1COc2ccccc2O1)c1cnc2c(c1)nc(-c1c[nH]c(-c3ccccc3)n1)n2CCSCc1c(F)cccc1Cl` (centres undefined), the figures for the Inhibition in assay [1], in assay [2] and in assay [3] were 95%, 10% and 6%, respectively.

Take `Cl.Nc1ncc(-c2ccccc2)cc1-c1nc2cc(Cl)c(F)cc2[nH]1`: the Inhibition in assay [1] is on record as 100%; in assay [2], 91%; in assay [3], 37%.

Take `Cc1ccc2cc(NC(=O)CCCCCCCON3C(N)=NC(N)=NC34CCCCC4)ccc2n1.O=C(O)C(F)(F)F`: the Inhibition turned out to be 98% in assay [1], 86% in assay [2] and 6% in assay [3].

As for `COc1ccc(CNC2Cc3ccccc3C2)cc1-c1ccc(OC)c(S(=O)(=O)NCCN2CCCC2)c1.O=C(O)C(F)(F)F`, the Inhibition in assay [1] is given as 100%; in assay [2] it was 97%; in assay [3], 31%.

As for `Oc1nc(Cc2ccccc2)nc2ccc(Cl)cc12`, the Inhibition in assay [1] is 92%; in assay [2] it was 76%; in assay [3], 13%.

Take `CC(C)(C)NS(=O)(=O)c1cc(C(=O)N2CCC(CCN3CCC(O)(c4cccc(C(F)(F)F)c4)CC3)(c3cccc(F)c3)CC2)c(Cl)cc1F`: the Inhibition in assay [1] is 88%; in assay [2], 55%; in assay [3], 15%.

Take `Cc1cc2nc(N/C(N)=N/C(=O)NC3CCCCC3)nc(C)c2cc1C`: the Inhibition turned out to be 94% in assay [1], 98% in assay [2] and 20% in assay [3].

With `Cc1nc(O)c2c(ccc3ccc(CN(C)c4ccc(C(=O)N[C@@H](CCC(=O)O)C(=O)O)cc4)cc32)n1`, the Inhibition in assay [1] stood at 95%; in assay [2], 27%; in assay [3], 42%.

Consider `COc1ccc(C2CC(=O)C3=C(C2)NC(C)=C(C(=O)OC2CCCC2)C3c2cccc(O)c2)cc1` (centres undefined), for which the Inhibition in assay [1] is reported as 88%; in assay [2] it was 83%; in assay [3], 0%.

As to `COc1ccccc1C1CC(c2ccccc2)=NN1C(=O)c1ccco1` (centres undefined), the Inhibition in assay [1] was 97%; in assay [2], 95%; in assay [3], 12%.

Take `FC(F)(F)c1ccc2[nH]c(-c3ccc(-c4ccc(CNCc5cnn(-c6ccccc6)n5)cc4)s3)nc2c1.O=C(O)C(F)(F)F`: the Inhibition was 100% in assay [1], 89% in assay [2] and 27% in assay [3].

With `COc1ccc(C(O)CNC(C)CCc2ccc(F)cc2)cc1C(F)(F)F.Cl` (centres undefined), the Inhibition worked out at 99% in assay [1], 98% in assay [2] and 92% in assay [3].

As for `Cc1noc(C)c1C(=O)N1CCc2cc3nccc(N4CCN5CCC[C@H]5C4)c3cc21`, the Inhibition came out at 93% in assay [1], 9% in assay [2] and 7% in assay [3].

As to `CCc1ccc(CN2CCC(NC(=O)c3cc(-c4ccc(N(C)C)cc4)cs3)C2)cc1.O=C(O)C(F)(F)F` (centres undefined), the Inhibition turned out to be 90% in assay [1], 7% in assay [2] and 29% in assay [3].

For `O=C(O)C(F)(F)F.O=C1CCCN1CCCNCc1ccc(-c2ccc(-c3nc4cc(F)ccc4[nH]3)s2)cc1`, the Inhibition in assay [1] amounted to 100%; in assay [2] it was 91%; in assay [3], 19%.

`O=C(O)C(F)(F)F.c1cc(CN2CCC(CCN3CCCCC3)CC2)cc(-c2cccc(-c3nc4ccccc4[nH]3)c2)c1`: the Inhibition is 100% in assay [1], 100% in assay [2] and 95% in assay [3].

`CNC(=O)c1ccccc1Nc1nc(Nc2ccc(CCN3CCN(C)CC3)cc2)ncc1Cl.Cl`: the Inhibition is given as 97% in assay [1], 98% in assay [2] and 76% in assay [3].

As to `O=C(Nc1ccc(Cl)cc1)c1ccc(CN2CCCN(CC3CCCCC3)CC2)cc1.O=C(O)C(F)(F)F`, the values for the Inhibition in assay [1], in assay [2] and in assay [3] were 92%, 42% and 48%, respectively.

On to `Cc1cc(C2CCN(CCCCNC(=O)c3ccc(NC(=O)c4ccc(Cl)cc4)cc3)CC2)c(C)cc1OCCN(C)C`, for which the figures for the Inhibition in assay [1], in assay [2] and in assay [3] were 100%, 77% and 18%, respectively.

With `Cc1cc(N2CCCC2)nc(Nc2ccc(NC(=O)c3ccco3)cc2)n1`, the Inhibition is reported as 100% in assay [1], 43% in assay [2] and 23% in assay [3].

Turning to `O=C(Nc1cccnc1)c1cn(-c2ccccc2)nc1-c1cccs1`, the results for the Inhibition in assay [1], in assay [2] and in assay [3] were 99%, 61% and 3%, respectively.

Turning to `Clc1ncccc1-c1nc(NCCC(c2ccccc2)c2ccccc2)no1`, the values for the Inhibition in assay [1], in assay [2] and in assay [3] were 94%, 82% and 12%, respectively.

Regarding `O=C(O)C(F)(F)F.O=c1ccc2ccc(F)c3c2n1CC3CN1CCC(NCc2cccc(-c3cccs3)c2)CC1` (centres undefined), the values for the Inhibition in assay [1], in assay [2] and in assay [3] were 100%, 75% and 17%, respectively.

As for `Br.CCCCCCCn1c2c(c(=N)c3c1CCC3)CCCC2`, the results for the Inhibition in assay [1], in assay [2] and in assay [3] were 98%, 98% and 46%, respectively.

Consider `O=C(NC1CCCC1)c1ccc(N2CCC(NCc3cccc(C(F)(F)F)c3)CC2)cc1`, for which the results for the Inhibition in assay [1], in assay [2] and in assay [3] were 87%, 75% and 11%, respectively.
